Consider seven compounds from PubChem BioAssay.

The AC50 is the concentration giving half of the maximal activity seen.

Each structure is given as a SMILES string. Inconclusive results are not listed. Calls of active or inactive are those of the source. Unless noted, no cut-off is given here; in the data, nearly all actives have AC50 up to about 26 µM.

Assay [1] in a line: growth inhibition of DIPG glioma cells, dose response, cell-based, SU-DIPG-XVII, MIPE5.0, CellTiter-Glo, qHTS (AID 1347060).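 For AC50: cells exposed to compound for 48 hours before viability readout.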 The following applies: SU-DIPG-XVII viability, CellTiter-Glo ATP luminescence. In general terms: In ATP-based viability assays light output follows the ATP content of the culture.
Assay [2] in a line: growth inhibition of DIPG glioma cells, dose response, cell-based, SU-DIPG-XIII, MIPE5.0, CellTiter-Glo, qHTS (AID 1347064; cut-off not given, nearly all actives have AC50 up to about 23 µM;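 for AC50: cells exposed to compound for 48 hours before the viability read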). The following applies: SU-DIPG-XIII viability, CellTiter-Glo ATP luminescence.
Assay [3] in a line: viability loss in pontine glioma line – cell-based, SU-DIPG-XXV, MIPE5.0, CellTiter-Glo, qHTS, dose response (AID 1347065).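 Note: cells exposed to compound for 48 hours before ATP readout.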 The following applies: CellTiter-Glo ATP luminescence.
The nature of assay [4]: JHH-DIPG-1 glioma cell viability, MIPE5.0 library, CellTiter-Glo luminescence, qHTS (AID 1347067).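 Note: cells exposed to compound for 48 hours before readout.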 The following applies: JHH-DIPG-1 glioma viability, CellTiter-Glo ATP luminescence.

As for `CCN(CC)CCNC(=O)c1c(C)[nH]c(/C=C2/C(=O)Nc3ccc(-c4csc(-c5ccccc5)n4)cc32)c1C`, the AC50 in assay [1] is 3.32 µM (active); in assay [2], 2.95 µM (active); in assay [3], 4.68 µM (active); in assay [4] it was 2.95 µM (active).

For the compound `Cc1nc([C@](C)(O)CO)sc1-c1cnc(N)c(O[C@H](C)c2cc(F)ccc2-n2nccn2)c1`, the half-maximal activity concentration (AC50) in assay [1] was 8.33 µM (active); in assay [2], 1.48 µM (active); in assay [3], 2.63 µM (active).

On to `NS(=O)(=O)Oc1ccc2c3c(c(=O)oc2c1)CCCCC3`, for which the call in assay [1], in assay [2], in assay [3] and in assay [4] was inactive.

Regarding `CC1=C(c2ccc(O)cc2)[C@H](c2ccc(OCCN3CCCCC3)cc2)Oc2cc(O)ccc21`, the results for the AC50 in assay [1], in assay [2] and in assay [3] were 20.9 µM (active), 18.6 µM (active) and 16.6 µM (active), respectively. For the same compound, the call in assay [4] was inactive.

For `CC#CC(=O)N1CCC[C@H]1c1nc(-c2ccc(C(=O)Nc3ccccn3)cc2)c2c(N)nccn12`, the compound was called inactive in assay [1], in assay [2], in assay [3] and in assay [4].

Turning to `Cn1nccc1Nc1nccc(-c2ccn([C@H](CO)c3ccc(Cl)c(F)c3)c(=O)c2)n1`, the AC50 in assay [1] was 18.6 µM (active); in assay [2], 10.5 µM (active); in assay [3], 18.6 µM (active); in assay [4], 1.48 µM (active).

For `Nc1ccc(/C=C/C(=O)NCc2cc3cc(-c4ccc(C(=O)N5CCC(F)(F)CC5)cc4)cc(-c4ccc(F)cc4)c3o2)cn1`, the concentration at half-maximal activity (AC50) was 0.105 µM (active) in assay [1], 0.372 µM (active) in assay [2], 0.742 µM (active) in assay [3] and 0.525 µM (active) in assay [4].
